The whole screen tested about 5,500 compounds, of which about 2,000 (36%) were called active. About 18% were inconclusive and are not listed. No stated cut-off is given here; in the data, active means normalized growth mostly below about 0.91 (no sharp cut-off); inconclusive means no clear call, values can overlap the other calls; inactive means mostly above about 0.92. Some of the results follow.
Experiment: chemical genetic growth profiling, strain panel (AID 1159580);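 further: tested at 20 µM; growth read once vehicle control cultures reached saturation at 30 °C; 1 = growth at the plate median or of vehicle wells; lower values mean less growth of the strain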
Details: S. cerevisiae deletion strains, growth OD
[1] = locus YAL013W, strain DEP1, hits give low values
[2] = locus YGR078C, strain PAC10, hits give low values
[3] = locus YJR075W, strain HOC1, hits give low values
[4] = locus YMR307W, strain GAS1, hits give low values

Measured: normalized growth

CN1C[C@@H](CS(=O)(=O)N(C)C)C[C@@H]2c3cccc4c3c(cn4C)C[C@H]21
inactive: [1] 1 | locus YAL040C, strain CLN3, hits give low values 1.01 | locus YCL061C, strain MRC1 (second series), hits give low values 1 | locus YDR363W, strain ESC2, hits give low values 1.01 | locus YER002W, strain NOP16, hits give low values 1.01 | [2] 1.01 | [3] 1 | [4] 1.03 | locus YNL175C, strain NOP13, hits give low values 1.01 | locus YNL197C, strain WHI3, hits give low values 1.02 | locus YNL224C, strain SQS1, hits give low values 1.01 | locus YOR083W, strain WHI5 (second series), hits give low values 1.03

Cc1c(C)c(C)c(CO)c(C)c1C
inactive: [1] 0.988 | locus YBR229C, strain ROT2, hits give low values 1.01 | locus YDL101C, strain DUN1, hits give low values 1.01 | locus YDR150W, strain NUM1, hits give low values 0.981 | locus YEL061C, strain CIN8, hits give low values 0.996 | [2] 0.998 | locus YHR030C, strain SLT2, hits give low values 1.06 | locus YHR087W, strain rtc3, hits give low values 1.01 | locus YJL187C, strain SWE1, hits give low values 1 | locus YJR043C, strain POL32, hits give low values 1 | [3] 1.04 | locus YLR039C, strain RIC1, hits give low values 0.98 | locus YLR058C, strain SHM2 (second series), hits give low values 1.02 | locus YLR085C, strain ARP6, hits give low values 1.06 | locus YLR262C, strain YPT6, hits give low values 0.955 | locus YML094W, strain GIM5, hits give low values 0.996 | locus YMR219W, strain ESC1, hits give low values 1.01 | locus YMR263W, strain SAP30, hits give low values 0.993 | [4] 1.03 | locus YNL153C, strain GIM3, hits give low values 0.97 | locus YNL298W, strain CLA4 (second series), hits give low values 1.04 | locus YNL322C, strain KRE1, hits give low values 1.01 | locus YNR030W, strain Alg12, hits give low values 1 | locus YPL055C, strain LGE1, hits give low values 0.997 | locus YPL241C, strain CIN2, hits give low values 0.989 | locus YPR135W, strain CTF4, hits give low values 1
